# Assay outcomes: PubChem, National Center for Advancing Translational Sciences (NCATS)
# Compounds with a hit are over-represented: about 6.2% of the library has one in this group of screens.
# HT1080-NT tox: kills 2HG-producing HT-1080-NT fibrosarcoma cells | Potency, µM (titrated, usually from 46.1 µM), for the others: at the top dose activity, negative = less viability, most hits filed as cytotoxic | AID 686970 | HT-1080-NT fibrosarcoma viability, CellTiter-Glo ATP luminescence, 48 h | 360,000 tested, 1.6% active;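 further: NT is the 2HG producing partner of a matched IDH1 knockdown line; 0% = DMSO-treated cells and -100% = media-only wells without cells; nearly all actives have a fitted effect of over 55% in size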
#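 HT-1080-NT fibrosarcoma cells (2HG-overproducing), 750 cells/well in RPMI with 5% FBS, dosed after 2 h and incubated 48 h at 37C. CellTiter-Glo luminescence normalized to DMSO and no-cell wells; concentration-response curves fitted and classed.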
# KB-V1 cytotox: KB-V1 MDR subline cytotoxicity; KB-V1 MDR cells viability, CellTiter-Glo, 72 h; Potency, µM (doses to about 46.1 µM), usual class: cytotoxic; 400,000 tested, 3.4% active; AID 1347076; further: on the % scale 0 is the no-effect control and ±100 the full control effect; nearly all actives have a fitted effect of over 60% in size
#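 Cells of the MDR subline KB-V1 are plated, dosed with compound at multiple concentrations, and incubated 72 h at 37 degrees C; CellTiter-Glo is then added and luminescence read after 10 min.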
# ATXN viability: reduces viability in counter-screen for ATXN expression inhibitors. S2 cells (HEK-293 line with an ATXN2-luciferase reporter) viability, CellTiter-Fluor protease fluorescence, 24 h. Potency, µM (doses to about 56.7 µM), actives largely listed as cytotoxic. 400,000 tested, 0.49% active. AID 651635; further: nearly all actives have a fitted effect of over 40% in size
# KB-3-1 cytotox: kills parental KB-3-1 adenocarcinoma cells | 400,000 tested, 1.4% active | KB-3-1 viability, CellTiter-Glo ATP luminescence, 72 h | Potency, µM (top dose mostly 46.1 µM), most hits filed as cytotoxic; further: on the % scale 0 is the no-effect control and ±100 the full control effect; nearly all actives have a fitted effect of over 60% in size
#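 Parental KB-3-1 viability, qHTS format: 72 h compound exposure, 37 °C; CellTiter-Glo; media-only wells and DMSO plates as controls; concentration-effect fits on corrected data.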
# HT1080 IDH1KD tx: kills HT-1080 cells with IDH1 knockdown. HT-1080 IDH1 knockdown viability, ATP luminescence, 48 h. Potency, µM (titrated, usually from 46.1 µM), for the others: at the top dose activity, negative = toxicity, usual class: cytotoxic. 360,000 tested, 2% active. AID 686971;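 further: 0% = DMSO wells and -100% = cell-free medium wells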
#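 HT-1080-IDH1KD cells (IDH1 knocked down), 750/well in RPMI with 5% FBS, treated with compound 48 h at 37 degrees C. Viability by CellTiter-Glo luminescence, normalised to DMSO and no-cell wells; concentration-response curves classed.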
# ATXN2 expr inh: inhibitors of ATXN2 expression; HEK-293 ATXN2-luciferase reporter, luminescence, 24 h; Potency, µM (doses to about 57 µM), for inactives: at the highest dose activity change, negative = inhibition, usual class: inhibitors; 360,000 tested, 0.72% active; further: on the % scale 0 is the no-effect control and ±100 the full control effect; nearly all actives have a fitted effect of over 55% in size
#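 qHTS (up to 57 uM final) was run with 24 h compound exposure of reporter cells at 37 °C. Each well was multiplexed: SteadyGlo luminescence measured ATXN2-luciferase expression after a fluorogenic Gly-Phe-AFC viability readout (25 uM final).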
# * marks the source's active call; other numbers are inactive results; i = inactive; ? = inconclusive; . = not tested or not shown; [ ] = remark or other dose. The call rests on the fitted dose curve; in most records, active means well fitted curve in the direction sought with a large enough effect; inconclusive means small, poorly fitted or top-dose-only effect, or another doubt; inactive means no such curve, though single readings can be large; an effect the other way counts as inactive or inconclusive. Potency means the concentration at half of the fitted maximal effect.
SMILES,HT1080-NT tox,KB-V1 cytotox,ATXN viability,KB-3-1 cytotox,HT1080 IDH1KD tx,ATXN2 expr inh
Cc1ccc(-n2c(=O)c3c4c(sc3n(Cc3ccccc3F)c2=O)CCC4)cc1C,.,i,i,i,.,1.9%
COCCCN1C(=O)c2[nH]nc(-c3cc(C)cc(C)c3O)c2C1c1ccc(O)c(OC)c1 (centres undefined),-4.3%,20.6µM*,i,?,-10.3%,0.5%
CCOc1ccccc1NC(=O)c1nc(S(=O)(=O)Cc2ccccc2)ncc1Cl,2.5%,?,8.91µM*,?,-5.1%,.
CCN(CC)S(=O)(=O)c1cc(NC(=O)c2ccccc2OCc2c(C)noc2C)ccc1C,-6.7%,7.31µM*,i,i,-10.4%,-11.4%
COc1ccc2nc3n(c(=O)c2c1)-c1ncccc1C(=O)NC3CC(C)C (centres undefined),16.9%,?,i,i,1.6%,0.2%
CCN1CCN(c2nc3c(C)cccn3c(=O)c2C=C(C#N)C#N)CC1,-3.2%,i,i,i,5.9%,15.5%
Cc1c(C(=O)N2CC(C)OC(C)C2)sc2nc(-c3ccc(F)cc3)cn12 (centres undefined),18.6%,8.2µM*,i,?,-3.6%,1.4%
Fc1cccc(F)c1/C=N/NC(=S)Nc1cccnc1,8.5%,i,?,i,6.9%,-26.0%
O=C(CN1C(=O)c2ccccc2S1(=O)=O)c1ccc(F)cc1,-6.5%,i,i,i,8.2%,.
Cc1ccc(Sc2ccc(NC(=O)CCl)cc2)cc1C,-24.3%,?,?,?,-27.1%,31.6µM*
CCSc1nc2c(c(=O)[nH]c(=O)n2C)n1CC(O)COc1ccccc1C (centres undefined),-15.5%,18.4µM*,i,i,-10.8%,-1.8%
COc1ccc2sc(-c3ccccc3OC)c(-c3ccc(OCCN(C)C)cc3)c2c1,?,i,.,i,?,?
O=C(NC1CCCC1)c1ccc(CS(=O)(=O)Cc2ccccc2F)o1,0.5%,i,i,i,-0.2%,.
CC(Sc1nnnn1C)C(=O)NC1CCCc2ccccc21 (centres undefined),14.4%,i,i,i,11.8%,-17.5%[11.3 µM]
O=c1[nH]cnc2c1ncn2[C@H]1C[C@H](O)[C@@H](CO)O1,.,?,.,i,.,.
CCOc1ccccc1N1CCN(C(=O)Cc2ccc(S(=O)(=O)N3CCOCC3)s2)CC1,-3.4%,23.1µM*,i,i,1.4%,-9.6%
CCN(CC)c1ccc(C(=C2C=CC(=[N+](CC)CC)C=C2)c2cc(S(=O)(=O)O)ccc2S(=O)(=O)[O-])cc1,.,.,?,.,.,11.2µM*
CCN(CC)c1ccc(NC2=C(Cl)C(=O)c3ccccc3C2=O)cc1,?,?,10µM*,?,?,20µM*
CN(CC(=O)NCc1ccccc1Cl)S(=O)(=O)c1ccc2c(c1)c(=O)n(C)c(=O)n2C,.,i,i,i,.,-4.8%
O=C(N/N=C(\CC(=O)c1cccs1)C(F)(F)F)c1ccncc1,-16.2%,?,i,i,?,55.0%
Cn1nc(CC(=O)Nc2ccc3c(c2)CCC3)c2ccccc2c1=O,-13.4%,i,i,i,2.91µM*,-31.0%
CC(C)(C)c1ccc(C(=O)CC(=O)c2cc(Cl)ccc2O)cc1,?,2.59µM*,i,5.8µM*,?,-38.4%
N#CN=c1snc(-c2ccccc2Cl)n1-c1ccc(F)cc1,.,i,.,i,.,.
COC(=O)c1ccc(CSc2nnc(-c3c[nH]c4ccccc34)n2-c2ccccc2)cc1,-2.5%,i,i,?,-22.2%,-17.1%
COc1ccc(OCC(O)Cn2c(Nc3cccc(C)c3)nc3c2c(=O)n(C)c(=O)n3C)cc1 (centres undefined),4.6%,i,i,i,7.1%,-18.4%
SMILES,HT1080-NT tox,KB-V1 cytotox,ATXN viability,KB-3-1 cytotox,HT1080 IDH1KD tx,ATXN2 expr inh
CC(=O)N/C(=C/c1ccccc1)c1ccncc1,.,i,.,i,.,.
Cn1cc(-c2cnn3c(N)c(Br)c([C@H]4CCCNC4)nc23)cn1,.,.,.,.,.,0.385µM*
COc1ccccc1CN(C)C(=O)C(c1ccccc1)c1ccccc1,?,20.6µM*,i,?,16.4µM*,-24.3%
CC(C)(C)OC(=O)Nc1ccc(-c2cc(C(=O)NCCCCCCC(=O)NO)no2)cc1,.,.,.,.,.,39.2%
C=C(C)Cn1c2ccc(NC(=O)NCCc3cccs3)cc2c(=O)n1C,5.1%,i,i,i,4.7%,15.5%
COc1ccccc1-c1c(C#N)c(N)nc2c1CCc1ccccc1-2,14.6µM*,16.4µM*,i,13µM*,16.4µM*,33.9%
COC1CCC2(C)C(=CCC3C4CC(O)CC4(C)CCC32)C1 (centres undefined),-3.1%,18.4µM*,i,i,-2.2%,-6.8%
Cc1ccc(-c2cc(C(=O)Oc3ccc(C#N)cc3)no2)cc1,.,i,i,i,.,-2.6%
COc1ccc(NC(=O)c2cccc(S(=O)(=O)N3CCOCC3)c2)cc1,-6.7%,?,i,i,-7.7%,16.2%
COc1ccc(NC(=O)c2ccc(COCC(F)(F)F)cc2)cc1OC,8.1%,20.6µM*,i,i,-2.1%,9.0%
COc1ccccc1OCCCCN1CCN(C(c2ccccc2)c2ccccc2)CC1,?,?,?,?,18.4µM*,-31.5%
CCCn1c(CNC(=O)c2ccccc2)nc2ccccc21,10.6%,23.1µM*,i,i,10.4%,7.1%
C[C@@H]1C[C@H]2C3C[C@H](F)C4=CC(=O)C=CC4(C)[C@@]3(F)[C@@H](O)CC2(C)[C@@]1(O)C(=O)COC(=O)C(C)(C)C (some centres undefined),.,.,i,.,.,.
O=C(NCc1ccco1)c1cc(-c2ccccc2)nn1CC1CC(c2cccnc2)=NO1 (centres undefined),2.2%,i,i,i,2.9%,2.1%
O=C1C(Cc2ccccc2)C(c2ccccc2)N1c1ccccc1 (centres undefined),-14.7%,18.4µM*,i,20.6µM*,-5.6%,3.4%
O=C(CCSCCc1ccccn1)Nc1c(F)cc(F)cc1Br,7.9%,16.4µM*,i,i,2.5%,2.4%
Cc1ccc(S(=O)(=O)N2CCCN(S(=O)(=O)c3ccc4ccccc4c3)CC2)cc1,2.8%,8.2µM*,i,i,4.8%,-26.9%
